Measurements as given in PubChem BioAssay AID652268 (The Scripps Research Institute Molecular Screening Center, 2013).
In all, about 1,600 compounds went through this assay and about 160 (10%) were called active. A selection follows. Values without a mark were called inactive. No stated cut-off is given here; in the data, active means activation above about 1.3%; inactive means the rest.

Test: parental HEK293-CNG cell agonism artefacts – fluorescence, high throughput, counter-screen for GalR3 antagonist project (AID 652268)
Settings: HEK293-CNG parental cells, cAMP membrane potential fluorescence; at 3 µM; active compounds read high; normalised: DMSO wells 0%, forskolin wells 100%

Row | SMILES | activation
1 | COc1cc2c(cc1OC)C(c1cccc([N+](=O)[O-])c1)=NCC2 | 0.46%
2 | c1ccc(Cc2ccc(OCCn3ccnc3)cc2)cc1 | -0.02%
3 | CCOC(=O)c1c(NC(=O)CSc2nccc(=O)[nH]2)sc(C)c1C | -1.63%
4 | COc1ccc(N(C(=O)CNC(=O)c2ccco2)C(C(=O)NCC2CCCO2)c2ccccc2)cc1Cl (configuration not stated) | -0.24%
5 | COc1ccc(CCNc2nc3ccc(C)cc3n3cnnc23)cc1OC | 0.25%
6 | CC(=O)N1CCCc2cc(S(=O)(=O)N3CCCC(C(=O)N4CCN(c5cccc(Cl)c5)CC4)C3)ccc21 (configuration not stated) | -1.04%
7 | CNC(=O)NC(=O)CSc1nnc(-c2ccc(F)cc2)n1CC1CCCO1 (configuration not stated) | 0.01%
8 | Cn1c(CN2CCOCC2)nc2cc(NC(=O)c3ccc(Cl)cc3)ccc21 | 0.05%
9 | CCOc1ccc(C(C)=O)cc1COC(=O)c1cnc(Cl)c(Cl)c1 | 4.48% (active)
10 | COCCN1Cc2cccc(C(=O)Nc3ccccc3OC)c2C1=O | 0.15%
11 | CCNC(=S)Nc1ccc(OC(F)(F)F)cc1 | -0.01%
12 | O=C(/C=C/c1c(F)cccc1Cl)Nc1nn[nH]n1 | 0.23%
13 | CC(C)[C@@H](C(=O)OCC(=O)c1ccc2c(c1)NC(=O)CO2)N1C(=O)c2ccccc2C1=O | 0.06%
14 | Cc1ccc(S(=O)(=O)N2CCN(C(=O)COC(=O)c3c(C)cc(C)cc3C)CC2)c(C)c1 | 0.55%
15 | CCN(CC(=O)NCc1ccc(Cl)cc1)C(=O)CSc1ccccc1 | -0.45%
16 | COc1ccc(-c2csc(-c3cccs3)n2)cc1OC | 0.07%
17 | COc1ccc(NS(=O)(=O)c2ccc(NC(=O)c3ccc(N(C)S(C)(=O)=O)cc3)cc2)cc1 | -0.8%
18 | Cc1ccc(F)cc1NC(=O)Cc1nn(C)c(=O)c2ccccc12 | 0.14%
19 | Cc1c(C=O)c2ccccc2n1CC(=O)O | 0.2%
20 | CC(=O)c1c(C)[nH]c(C(=O)COC(=O)c2cccc(S(=O)(=O)N(C)c3ccccc3)c2)c1C | -0.83%
21 | CCOC(=O)c1cc2n(c1C)-c1ccccc1C2=O | 0.34%
22 | OC[C@@H]1CN(Cc2ccc(-c3ccccc3)cc2)C[C@H](n2cnc3c(NC4CCCC4)ncnc32)O1 | -0.91%
23 | CCn1c(-c2cc(OC)ccc2OC)csc1=Nc1c(C)n(C)n(-c2ccccc2)c1=O | 0.13%

Row | SMILES | activation
24 | COc1cc(NC(=O)c2cc([N+](=O)[O-])ccc2Br)ccc1NC(=O)c1ccco1 | -0.55%
25 | Cc1c(Cl)cccc1NC(=O)CSc1ccc(-c2cccnc2)nn1 | 0.04%
26 | CCCn1nc(C(=O)NNC(=O)CSCC(=O)Nc2cc(C)on2)c2ccccc2c1=O | 0.16%
27 | CSc1nc(N)c(C#N)c(-c2ccccc2Cl)c1C#N | -0.24%
28 | CSc1nc(N(C)NC(=O)c2cccc(C)c2)c2ccccc2n1 | 2.12% (active)
29 | CSc1nccc(NC(=O)c2ccc(C(C)(C)C)cc2)n1 | 0.22%
30 | CCN1/C(=C\c2ccc3ccccc3[n+]2CC)Sc2cc(C)ccc21 | 8.28% (active)
31 | Cn1cnc([N+](=O)[O-])c1Nc1ccccc1O | 0.12%
32 | COC(=O)c1cccc([N+](=O)[O-])c1CS(=O)(=O)c1ccc(C)cc1 | -0.01%
33 | C#Cc1ccc(NC(=O)C2(C)CCN2C(=O)Cc2ccc(-c3ccccc3)cc2)cc1 (configuration not stated) | -0.7%
34 | Cc1nc2ccccc2cc1OCc1ccc(F)cc1 | 1.08%
35 | CC(CCc1ccccc1)NCC(O)c1cccc([N+](=O)[O-])c1 (configuration not stated) | 0.27%
36 | CCOc1ccc(Br)cc1CSC(=N)N | 3.59% (active)
37 | CCCCNC(=O)c1ccccc1NC(=O)C1=C(C)OCCS1 | -0.01%
38 | NC(=O)c1ccc(NC(=O)COC(=O)C(Cc2ccccc2)NC(=O)c2ccccc2)cc1 (configuration not stated) | -0.37%
39 | O=C(Nc1ccccc1Cl)/C(Cl)=C(\Cl)S(=O)c1ccccc1 (configuration not stated) | 3.18% (active)
40 | CCCOc1ccc(Cc2c(Cl)nc(SC)nc2NC)cc1 | 1.12%
41 | O=C(CC(O)(C(F)(F)F)C(F)(F)F)Nc1ccc(Cl)c(Cl)c1 | 1.84% (active)
42 | CC(C)(CNC(=O)c1ccc(Cl)c(S(=O)(=O)N2CCc3ccccc3C2)c1)N1CCOCC1 | -0.38%
43 | CN(Cc1cccnc1)C(=O)c1cc(COc2ccc3ncccc3c2)on1 | -0.15%
44 | COc1ccc(C2CC(=O)Nc3sc(=N)c4c(N)c(C#N)c(N)nc4c32)cc1OC (configuration not stated) | -0.03%
45 | CC1(C)CC(N2CCN(C(c3ccccc3)c3ccccc3)CC2)=CC(=[N+]2CCCCC2)C1 | 10.7% (active)
46 | COc1cc(C(=O)Nn2c(O)c(C3=c4ccccc4=NC3=O)sc2=S)ccc1O | -0.64%

Row | SMILES | activation
47 | COCCNC(=O)/C(C#N)=C/c1cccc(OCc2ccccc2)c1 | 0.53%
48 | C=CCC1(CC=C)CCCN1C(=O)c1cc(COc2ccc(-n3cncn3)cc2)on1 | -0.46%
49 | COc1cc(Cl)c(C)cc1NC(=O)[C@@H]1CCCN1C(=O)c1cccs1 | -0.08%
50 | O=C(Nc1ccc(CSc2ccccc2)cc1)c1ccc(CN2CCOCC2)cc1 | -1.27%
51 | CCOc1cc(C(=O)N2CCc3cc(OC)c(OC)cc3C2)ccc1OC(F)F | 1.51% (active)
52 | COc1ccc(OC)c(NC(=O)CSc2nc(N)c(-c3ccccc3)c(=O)[nH]2)c1 | 0.95%
53 | c1coc(CNc2ncnc3ccccc23)c1 | 0%
54 | O=C(NC(Nc1nc2ccc([N+](=O)[O-])cc2s1)(C(F)(F)F)C(F)(F)F)c1ccccc1 | 9.23% (active)
55 | COc1ccc(C2Nc3ccccc3C(=O)N2c2ccc(Cl)cc2)cc1Cn1cc([N+](=O)[O-])cn1 (configuration not stated) | -0.27%
56 | Nc1nonc1-n1nnc(C(=O)N/N=C/c2cc(Br)ccc2O)c1CSC1=NCCS1 | 0.22%
57 | C[C@@]12C(=O)N(c3cccc(Br)c3)C(=O)N1[C@H](c1ccc(Cl)cc1)[C@@H]1C(=O)N(C3CCCCC3)C(=O)[C@@H]12 | -2.49%
58 | COc1ccc(C(=O)COC(=O)COc2ccc(C)c(C)c2)cc1 | 0.4%
59 | Cn1nccc1C(=O)NC1CCCc2c1cnn2-c1ccc(F)cc1F (configuration not stated) | -0.59%
60 | COC(=O)c1ccc(/C=N/N2C(C)CCCC2C)cc1 (configuration not stated) | 0.27%
61 | O=C(CC1C(=O)NCCN1CC(c1ccccc1)c1ccccc1)NCCc1cn[nH]c1 (configuration not stated) | 0.5%
62 | Nc1ncnc2c1ncn2C1OC(CO)CC1O (configuration not stated) | -0.01%
63 | CCc1ccc(-c2nc(SCC(=O)NC3CCCC3)n[nH]2)cc1 | 0.04%
64 | Nc1nc(NCC(=O)O)nc(N2CCCCCC2)c1[N+](=O)[O-] | 0.22%
65 | CC(=O)OC(C)C[N+](C)(C)C (configuration not stated) | 0.43%
66 | COc1ccc(-c2[nH]nc3c2C(c2ccncc2)C(C#N)=C(N)O3)cc1 (configuration not stated) | 0.22%
67 | Cn1c(N)c(C(=O)COC(=O)c2cnc(Cl)c(Cl)c2)c(=O)n(C)c1=O | 0.4%
